The structures appear in SMILES notation. Hit rate of the full screen: of about 16,000 compounds, about 5,800 (36%) were called active. Not shown: some 23% with an inconclusive outcome. This is one part of the list. A number with no mark means an inactive call. Calls come from the whole dose curve; as a rule, active = well fitted curve in the direction sought with a large enough effect; inconclusive = small, poorly fitted or top-dose-only effect, or effect the other way; inactive = no such curve, though single readings can be large or run the other way.
% is set by controls: 0 for no effect and ±100 for the full control effect.

The target of this assay is Cytochrome P450 2C19 (Homo sapiens) (UniProt P33261). Nature of the assay: Cytochrome panel assay with activity outcomes. Conditions: recombinant CYP, pro-luciferin dealkylation, luminescence, p450-cyp2c19; series mostly up to 57.1 µM. How it is done: The P450 gene superfamily is involved in the metabolism and clearance of xenobiotics. This assay used various human CYP P450 isozymes to measure the dealkylation of various pro-luciferin substrates to luciferin. The luciferin is then measured by luminescence after the addition of a luciferase detection reagent. Pro-luciferin substrate concentration in the assay was equal to its KM for its CYP P450 isozyme. Inhibitors and some substrates limit the production of luciferin, and decrease measured luminescence.
Sequence of Cytochrome P450 2C19 (Homo sapiens) (P33261 whole entry, looked up): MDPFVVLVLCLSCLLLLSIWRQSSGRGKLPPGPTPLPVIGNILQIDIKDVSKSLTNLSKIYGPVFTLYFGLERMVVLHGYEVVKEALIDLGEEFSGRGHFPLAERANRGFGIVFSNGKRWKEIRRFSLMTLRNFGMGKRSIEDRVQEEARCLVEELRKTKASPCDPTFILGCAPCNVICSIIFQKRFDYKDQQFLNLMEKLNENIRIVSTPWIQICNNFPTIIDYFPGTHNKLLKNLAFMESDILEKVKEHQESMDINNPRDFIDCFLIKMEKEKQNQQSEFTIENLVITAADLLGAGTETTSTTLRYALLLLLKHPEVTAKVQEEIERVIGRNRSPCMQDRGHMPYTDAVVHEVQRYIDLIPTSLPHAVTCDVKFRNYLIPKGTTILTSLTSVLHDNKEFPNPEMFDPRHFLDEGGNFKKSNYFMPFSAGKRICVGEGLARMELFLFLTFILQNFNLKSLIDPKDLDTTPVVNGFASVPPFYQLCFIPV
NCGC Assay Protocol Summary:
1, Reagent, 2 uL, Isozyme and Pro-Luciferin
2, Library compounds, 23 nl, 40 uM to 0.24 nM dilution series
3, Controls, 23 nl, Isozyme specific inhibitor
4, Reagent, 2 uL, NADPH regeneration solution
5, Incubation time, 60 min, Isozyme specific temperature
6, Reagent, 4ul, Detection reagent
7, Incubation time, 20 min, Isozyme specific temperature
8, Detection, 1 sec, ViewLux luminescent read
The luciferase-based P450-GloTM Screening Systems were obtained from Promega (Madison, WI) for CYP 1A2 (V9770), CYP 2C9 (V9790), CYP2 C19 (V9880), CYP 2D6 (V9890), and CYP 3A4 Luciferin-PPXE (V9910) and were adapted for 1,536-well microplates and an automated protocol. The control compounds furafylline for 1A2 (F124), sulfaphenazole for CYP 2C9 (S0758), ketoconazole for CYP 2C19 (K1003), quinidine for 2D6 (Q3625), and ketoconazole for 3A4 (K1003) were purchased from Sigma Aldrich (St. Louis, MO). Recombinant P450 enzymes were obtained from baculovirus constructs expressed in insect cells (BD/Gentest).
Medium-binding white solid Kalypsys plates used. Mixtures kept on ice. 1A2: 10 nM 1A2, 100 uM Luc-ME, 100 mM KPO4; 2C9: 10 nM 2C9, 100 uM Luc-H, 25 mM KPO4; 2C19: 5 nM 2C19, 10 uM Luc-H EGE, 50 mM KPO4; 2D6: 5 nM 2D6, 30 uM Luc-ME EGE, 100 mM KPO4; 3A4: 10 nM, 25 uM Luc-PPXE. All amounts are reflected in their final concentration, working concentration is 2x.
NADPH regeneration solution: 1.3 mM NADP+, 3.3 mM glucose-6-phosphate, 3.3 mM MgCl2, 0.4 U/mL glucose-6-phosphate dehydrogenase for all isozymes, 200 mM KPO4 for 3A4. Mixture prepared at RT but kept on ice during automated run.
RT incubation in auxilliary plate hotel for 1A2, 2D6, and 3A4; 37C for 2C9 and 2C19.
Keywords: P450, CYP1A2, CYP2C19, CYP2C9, CYP2D6, CYP3A4, Luciferase, MLSMR, MLSCN, NIH Roadmap, qHTS, NCGC
With `O=C1c2ccccc2CCC12N=NCC2c1ccc(Cl)cc1` (stereo not given), the AC50 – broadly, the concentration giving half of the maximal activity seen – was 0.562 µM (active). For the molecule `CCS(=O)(=O)N1CCC(C(=O)NCC2CCCO2)CC1` (stereo not given), the AC50 result is “inactive”. Take `CNCC[C@H](Oc1ccccc1C)c1ccccc1`: the AC50 entry was “inactive”. On to `Cc1ccc(S(=O)(=O)N2CCC(C(=O)NCCCOC(C)C)CC2)cc1`, for which the AC50 result was “inactive”. On to `[O-][N+](CCO)(CCO)c1ncnc2nc[nH]c12`, for which the activity, negative = inhibition is 41% [at 11.4 µM]. For `O=C(/C=C/c1ccccc1)N1CCN(Cc2nc3ccccc3c(=O)[nH]2)CC1`, the concentration at half-maximal activity (AC50) was 22.4 µM (active). Regarding `N[C@@H](Cc1ncccn1)C(=O)O`, the activity, negative = inhibition is 1.66% [at 11.4 µM]. Still for that read-out and setting: for `COc1cccc([C@@H]2Oc3ccc(OC)cc3/C(=N/O[C@@H](C)c3cn([C@H]4COC[C@H]4O)nn3)[C@@H]2O)c1` the value was -35.4% [at 11.4 µM].

Regarding `Nc1nnc(C(c2ccccc2)c2ccccc2)s1`, the AC50 was 22.4 µM (active).

As for `CCOc1ccc(Cl)cc1CNCCNCC(C)O` (stereo not given), the AC50 entry was “inactive”. With `CN(Cc1ccccc1)C(=O)CC(c1ccccc1)c1cc(Cl)ccc1O` (stereo not given), the AC50 was 1.78 µM (active). As to `Cc1ccccc1NC1=NC(=S)N(c2ccccc2)C12CCOC(C)(C)C2` (stereo not given), the AC50 result is “inactive”.

In the case of `COC(=O)[C@@]1(Cc2ccc(F)cc2)[C@H]2c3cc(C(=O)N4CCCC4)n(Cc4ccc(OC(F)(F)F)cc4)c3C[C@H]2CN1C(=O)c1ccccc1`, the AC50 result was “inactive”. Regarding `Cc1nn(CC(=O)NCc2ccccc2Cl)c(C)c1[N+](=O)[O-]`, the AC50 is 15.8 µM (active). Turning to `O=C(O)[C@H](CCc1ccccn1)c1ccccc1`, the activity, negative = inhibition is 9.85% [at 11.4 µM]. Regarding `CCC/C=C(\CCC)C(NS(=O)(=O)c1ccc(Cl)cc1)c1ccccc1` (stereo not given), the AC50 is 0.398 µM (active).

For the molecule `Cc1ccc(NC(=O)Cn2cnc3c(cnn3C(C)(C)C)c2=O)cc1`, the AC50 entry was “inactive”. Same read-out and setting: the result for `O=C1OCCC1Sc1nnc(-c2ccc(O)cc2)o1` (stereo not given) reads 10 µM (active).

With `COc1ccc2c(c1)Cc1cc(N=[N+]([O-])c3ccc4c(c3)Cc3cc(OC)ccc3-4)ccc1-2`, the activity, negative = inhibition was -35.1% [at 11.4 µM].

Regarding `CC1CC2(CCCCC2)N2C(=O)C(=O)c3cccc1c32` (stereo not given), the AC50 is 2.82 µM (active).

For the molecule `COc1cc(-c2nnc(SCC3(c4ccccc4)OCCO3)o2)cc(OC)c1OC`, the AC50 was 1.12 µM (active). For the molecule `CN(CCc1ccc(Cl)c(Cl)c1)C[C@@H](O)COc1ccc(NS(C)(=O)=O)cc1`, the AC50 is 2 µM (active). As to `c1ccc2c(c1)ncn2-c1ncnc2sc3c(c12)CCCC3`, the AC50 was 8.91 µM (active). `N[C@@H]1[C@@H]2[C@@H]3C[C@H]4N(CC[C@@]14C(=O)C(=O)O)CC3=CCO[C@@H]2CC(=O)O`: the activity, negative = inhibition was -13.5% [at 11.4 µM].

With `O=c1c2ccc([N+](=O)[O-])c3cccc(c32)c2nc3ccccc3n12`, the AC50 entry was “inactive”. On the same count and under the same terms, for `COc1ccc(Cc2c(N)nc(N)nc2N)cc1` the value was “inactive”.

`COc1cc(-c2ccc(N=Nc3ccc4c(S(=O)(=O)O)cc(S(=O)(=O)O)c(N)c4c3O)c(OC)c2)ccc1N=Nc1ccc2c(S(=O)(=O)O)cc(S(=O)(=O)O)c(N)c2c1O`: the AC50 was 3.98 µM (active).

For the molecule `CC1Cc2ccccc2N1C(=O)C1CCCCN1S(=O)(=O)c1ccccc1` (stereo not given), the AC50 is 2.24 µM (active). For `Cc1ccc(C(=O)NC(=S)NCC2CCCO2)cc1` (stereo not given), the half-maximal activity concentration (AC50) is 6.31 µM (active). As to `CCCC[C@]1(C2CCCC2)Cc2cc(OCC(=O)O)c(Cl)c(Cl)c2C1=O`, the AC50 entry is “inactive”.

`CC(C)(C)c1onc(OCP(=O)(O)O)c1C[C@@H](N)C(=O)O`: the AC50 entry was “inactive”. The same measure, in the same setting: for `Cc1nn(-c2ccccc2)c(C)c1/C=N/NC(=O)c1cc(-c2ccc(Cl)s2)[nH]n1` the value was 10 µM (active); for `COC(=O)c1[nH]c2cccc(OC)c2c1NC(=O)CN(C)CC1OCCO1`, “inactive”; for `O=C(Nc1ccccc1C(=O)NCCc1ccccc1)c1ccco1`, 8.91 µM (active). The same measure, in the same setting: for `Cc1[nH]c(N)nc(=S)c1CCCNc1ccccc1` the value was 2 µM (active); for `CNC(=O)[C@H]1O[C@H](n2cnc3c(NCc4cccc(I)c4)ncnc32)[C@@H](O)[C@@H]1O`, “inactive”.

`CCCc1ccc(Oc2cc(C)nc(N3CCOCC3)n2)cc1`: the AC50 is 11.2 µM (active).

For `COC(=O)c1ccc(N2CCN(CC(=O)c3ccc(-c4ccccc4)cc3)CC2)c([N+](=O)[O-])c1`, the AC50 was 5.01 µM (active). As to `O=C(Nc1cnc2ccccc2c1)c1cccc(-n2cnnn2)c1`, the AC50 entry was “inactive”. As to `Cc1c(CCO)c(=O)n(-c2ccccc2)n1S(=O)(=O)c1c(Cl)cc(Cl)cc1Cl`, the AC50 was 2.82 µM (active). Take `CN1CCc2ccccc2[C@@H]1Cc1ccccc1NC(=O)c1sc2ccccc2c1Cl`: the AC50 was 2.51 µM (active). Take `COc1ccc2c(c1)N(C[C@@H](C)CN(C)C)c1ccccc1S2`: the activity, negative = inhibition is -41.9% [at 25.6 µM]. In the case of `CN(C)S(=O)(=O)Oc1ccccc1C(=O)Nc1cccc(C(F)(F)F)c1`, the AC50 is 2 µM (active). Take `CN1CCN(c2ncncc2-c2cccnc2)CC1`: the AC50 result is “inactive”.

On to `Oc1ccccc1-c1cc(-c2ccccc2)no1`, for which the AC50 is 7.94 µM (active).

For `CN1CCN(c2ncnc3ccc(-c4cccc(NS(C)(=O)=O)c4)cc23)CC1`, the AC50 entry was “inactive”. For the molecule `CC[N+](CC)(CC(=O)Nc1c(C)cccc1C)Cc1ccccc1`, the activity, negative = inhibition is -31% [at 25.6 µM]. In the case of `Nc1ccccc1Oc1ncc(C(F)(F)F)cc1Cl`, the AC50 is 7.94 µM (active). Turning to `O=C(O)c1ccc(C(=O)c2ccccc2C(=O)O)cc1C(=O)O`, the activity, negative = inhibition was -5.18% [at 11.4 µM].

With `N#C/C(=C\c1ccc(Cl)cc1)c1nc2ncccc2[nH]1`, the AC50 was 25.1 µM (active).

These data come from PubChem BioAssay AID1851 (National Center for Advancing Translational Sciences (NCATS), 2009).
